{
  "source": "the supplement of paper PMC4723716",
  "note": "Over roughly 3,600 compounds, “viability index relative to DMSO control” has its median near 0.81; the lowest 2% begin near 0.13. For the sample, the lowest values were picked, then their nearest neighbours and some compounds at random.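 Also: Saponin-lysis sexual stage assay in serum-free medium: MitoTracker Red CMXRos staining plus saponin, high-content imaging, particle count per well divided by plate mean of DMSO wells.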",
  "data": [
    {"tested_on": "Plasmodium falciparum NF54 stage V gametocytes", "experiment": "viability index relative to DMSO control (fraction); higher = less gametocyte killing", "conditions": "1.25 µM, incubation time: 72 h", "values": [
      {"smiles": "c1ccc2c(c1)ccc1cc3cccc[n+]3cc12", "viability index": 0.0821},
      {"smiles": "O=S(=O)(c1ccc(Cl)cc1)N1CCN(C(=S)NCc2ccco2)CC1", "viability index": 0.959},
      {"smiles": "Cc1cc([N+](=O)[O-])ccc1-c1ccc(C(=O)Nc2ccc(-c3nc4ccccc4[nH]3)cc2)o1", "viability index": 0.622},
      {"smiles": "CCOC(=O)C1=C(C)N(CCNc2ncc(C(F)(F)F)cc2Cl)C(=O)CC1", "viability index": 1.04},
      {"smiles": "CCOc1ccccc1NC(=O)Cn1c(=O)n(Cc2ccccc2)c(=O)c2c(C)c(C(=O)N(C)C)sc21", "viability index": 0.83},
      {"smiles": "COc1ccc(-c2nc(NC(=O)CS(=O)(=O)c3ccccc3)sc2C)cc1", "viability index": 1.02},
      {"smiles": "CCC(=O)N(C1=C(NC)C(=O)c2ccccc2C1=O)C(C)C", "viability index": 0.601},
      {"smiles": "COc1cc2nc(N3CCN(c4nc(N)c5cc(OC)c(OC)cc5n4)CC3)nc(N)c2cc1OC", "viability index": 0.0192},
      {"smiles": "O=c1c(=Cc2ccc(-c3ccc([N+](=O)[O-])cc3Cl)o2)sc2nc3ccccc3n12", "viability index": 0.699},
      {"smiles": "O=C(Nc1ccc2nc3n(c(=O)c2c1)CCCCC3)C(=O)N1CCN(c2cccc(Cl)c2)CC1", "viability index": 0.432},
      {"smiles": "Cc1nc2sccn2c1-c1csc(Nc2ccccn2)n1", "viability index": 0.89},
      {"smiles": "COc1ccc(C=NNc2cc(C)nc3ccccc23)cc1", "viability index": 0.946},
      {"smiles": "N=c1c2c(n(Cc3ccccc3)c3c1CCC3)CCC2", "viability index": 0.87},
      {"smiles": "Cc1cc(C)nc(Nc2nc(C)c3cc(C)c(C)cc3n2)n1", "viability index": 0.196},
      {"smiles": "CCN(CC)c1ccc(N=Cc2ccc(Sc3nc4ccccc4s3)o2)cc1", "viability index": 1.17},
      {"smiles": "O=[N+]([O-])c1cc(C(F)(F)F)cc([N+](=O)[O-])c1Sc1cccc2cccnc12", "viability index": 0.0789},
      {"smiles": "CC(C)=CCCC(C)=CCCC(C)NCCN1CCNCC1", "note": "(stereo not given)", "viability index": 0.135},
      {"smiles": "Cn1c(SCc2cccc([N+](=O)[O-])c2)nc2c(c1=O)SCC2", "viability index": 0.818},
      {"smiles": "S=C(NN=CC=NNC(=S)Nc1ccccc1)Nc1ccccc1", "viability index": 0.104},
      {"smiles": "CCOC(=O)C1CCN(C(=O)c2c(C)oc3c2C(=O)c2ccccc2C3=O)CC1", "viability index": 0.0992},
      {"smiles": "CCOC(=O)c1ccc(N(C(=O)Cc2c[nH]c3ccccc23)C(C(=O)NC2CCCCC2)c2cccnc2)cc1", "note": "(stereo not given)", "viability index": 0.513},
      {"smiles": "CC(=O)N(C1=C(N2CCN(C)CC2)C(=O)c2ccccc2C1=O)c1cc(C)cc(C)c1", "viability index": 0.521},
      {"smiles": "CCC(C)(C)c1ccc(Oc2ccc(NC(=O)c3ccc([N+](=O)[O-])o3)cc2)cc1", "viability index": 0.362},
      {"smiles": "CC(=O)c1ccc(N2CCN(Cc3cc(-c4ccnc5cc(Cl)ccc45)ccc3O)CC2)cc1", "viability index": 0.433},
      {"smiles": "CCOC(=O)c1c(Cl)nnc(-c2ccccc2)c1-c1ccccc1", "viability index": 0},
      {"smiles": "CCC(C)NCC(O)(c1ccc(Cl)cc1)c1ccc(Cl)cc1", "note": "(stereo not given)", "viability index": 0.699},
      {"smiles": "CCOC(=O)C1=C(C)N=c2sc(=Cc3cccc(OCc4cccc5ccccc45)c3)c(=O)n2C1c1ccc(OC)cc1OC", "note": "(stereo not given)", "viability index": 0.924},
      {"smiles": "Nc1ccc(C(=O)Nc2ccc(-c3nc4ccccc4o3)cc2)cc1", "viability index": 0.703},
      {"smiles": "Brc1ccc2[nH]c3nc4ccccc4nc3c2c1", "viability index": 0.699},
      {"smiles": "CCOC(=O)c1oc2cc(O)c(CC)cc2c(=O)c1-c1ccc2c(c1)OCO2", "viability index": 1.09},
      {"smiles": "O=C(Nc1ccc2oc(-c3ccc(I)cc3)nc2c1)c1ccc([N+](=O)[O-])o1", "viability index": 0.0302},
      {"smiles": "C=CCN1C(=O)C(=C2Sc3ccc(OC)cc3N2C)SC1=Nc1ccccc1-c1ccccc1", "viability index": 0.448},
      {"smiles": "O=C(Nc1ccc(-c2nc3ccccc3[nH]2)cc1)c1ccc(Cl)c(Cl)c1", "viability index": 1.03},
      {"smiles": "CC(C)Nc1nc(-c2cccnc2)nc2ccccc12", "viability index": 1.12},
      {"smiles": "CC(=O)NC1=NN(C(C)=O)C(c2ccc(Br)cc2)S1", "note": "(stereo not given)", "viability index": 0.944},
      {"smiles": "Cc1nc2ncccn2c1-c1csc(Nc2ccccn2)n1", "viability index": 1.06},
      {"smiles": "O=C(Nc1ccc(-c2nc3ccccc3[nH]2)cc1)c1ccc(-c2ccc(Cl)cc2)o1", "viability index": 0.725},
      {"smiles": "COCCCNC(=O)C=Cc1ccc(C(C)C)cc1", "viability index": 0.976},
      {"smiles": "CC(NC(=O)C(=O)N1CCCCC1)C(c1cccs1)N1CCOCC1", "note": "(stereo not given)", "viability index": 0.787},
      {"smiles": "CC(NCCN1CCNCC1)c1cc(C(C)(C)C)cc2c1CCC2(C)C", "note": "(stereo not given)", "viability index": 0.104},
      {"smiles": "CN(C)CCNc1cc(-c2ccc3ccccc3c2)nc2ccccc12", "viability index": 0.0331},
      {"smiles": "CC1CC(N(C(=O)c2ccc(Cl)cc2Cl)c2ccccc2)c2ccccc2N1C(=O)c1ccc(Cl)cc1", "note": "(stereo not given)", "viability index": 0.723},
      {"smiles": "O=C(CCCCCN1C(=O)c2cccc3cccc(c23)C1=O)NO", "viability index": 0.853},
      {"smiles": "CC(C)CN1C(=O)c2ccccc2C(C(=O)Nc2cccc(Cl)c2)C1c1cccs1", "note": "(stereo not given)", "viability index": 0.209},
      {"smiles": "O=[N+]([O-])c1ccc(Nc2nc(NN=Cc3ccccc3I)nc(Nc3ccccc3)n2)cc1", "viability index": 0.985},
      {"smiles": "O=C(CN(CCN1CCOCC1)S(=O)(=O)c1ccccn1)N1CCN(C(c2ccccc2)c2ccccc2)CC1", "viability index": 0.637},
      {"smiles": "Cc1ccc(C=Cc2ccc3ccccc3[n+]2C)cc1", "viability index": 0.754},
      {"smiles": "N=C1NC(=O)C(=CC=Cc2ccc([N+](=O)[O-])o2)S1", "viability index": 0.0408},
      {"smiles": "CC(=O)N(Cc1ccc(F)cc1)C1=C(NCCc2ccccc2)C(=O)c2ccccc2C1=O", "viability index": 0.0184},
      {"smiles": "Cc1oc2c(c1C(=O)N1CCC(C)CC1)C(=O)c1ccccc1C2=O", "viability index": 0.587},
      {"smiles": "O=[N+]([O-])c1ccc(S(=O)(=O)N2CCN(C(=S)NCc3ccccc3)CC2)cc1", "viability index": 0.163},
      {"smiles": "Cc1oc2c(c1C(=O)N1CCN(C)CC1)C(=O)c1ccccc1C2=O", "viability index": 0.43},
      {"smiles": "O=c1c(=O)n(Cc2cccc(C(F)(F)F)c2)ccn1CCc1ccccc1", "viability index": 0.751},
      {"smiles": "COC(=O)c1c(NC(=O)c2ccc(S(=O)(=O)N3CCOCC3)cc2)sc2c1CCN(C(C)=O)C2", "viability index": 0.76},
      {"smiles": "CCCNC1=C(N(C(C)=O)c2ccc(C)cc2)C(=O)c2ccccc2C1=O", "viability index": 0.0531},
      {"smiles": "O=C(CNCCc1ccccc1)NC(c1ccccc1)c1ccccc1", "viability index": 0.761},
      {"smiles": "CNC1=C(N(Cc2ccc(Cl)c(Cl)c2)C(C)=O)C(=O)c2ccccc2C1=O", "viability index": 0},
      {"smiles": "CN(C)c1ccc(C=C2SC(=Nc3ccc(O)cc3)NC2=O)cc1", "viability index": 0.727},
      {"smiles": "CCCOC(=O)C1=C(C)NC2=C(C(=O)CC(c3ccc(OC)c(OC)c3)C2)C1c1ccc([N+](=O)[O-])cc1", "note": "(stereo not given)", "viability index": 0.514},
      {"smiles": "O=C(Nc1ccc2oc(-c3cccc4ccccc34)nc2c1)c1ccc([N+](=O)[O-])o1", "viability index": 0.0679},
      {"smiles": "O=C(C1CCN(c2nnnn2-c2ccccc2)CC1)N1CCc2ccccc2C1", "viability index": 0.826},
      {"smiles": "CC1CCc2c(sc(NC(=O)c3ccccc3F)c2C(=O)NCc2ccccc2)C1", "note": "(stereo not given)", "viability index": 1.42},
      {"smiles": "N=c1n(CCN2CCCCC2)c2ccccc2n1CC(O)COc1ccc(Cl)cc1", "note": "(stereo not given)", "viability index": 0.746},
      {"smiles": "COc1ccc(Nc2nc(N3CCCC3)c3ccccc3n2)cc1", "viability index": 0.74},
      {"smiles": "CCOC(=O)c1sc(Nc2c(Cl)cc(S(N)(=O)=O)cc2Cl)nc1C", "viability index": 0.886},
      {"smiles": "CCCC(=O)N1CCN(c2nc(Cc3ccccc3)c3c(c2C#N)CC(C)(C)OC3)CC1", "viability index": 0.568},
      {"smiles": "COc1cccc(OC)c1C(=O)Oc1cccc2ccc(C)nc12", "viability index": 0.706},
      {"smiles": "N#CC(=CC=Cc1ccc([N+](=O)[O-])o1)c1nc2ccccc2[nH]1", "viability index": 0.0143},
      {"smiles": "CCOC(=O)c1ccc(N(C(=O)Cc2c[nH]c3ccccc23)C(C(=O)NC2CCCCC2)c2cccc(OC)c2OC)cc1", "note": "(stereo not given)", "viability index": 0.849},
      {"smiles": "O=[N+]([O-])c1ccc(N2CCN(C(=S)Nc3ccccc3)CC2)cc1", "viability index": 0.967},
      {"smiles": "COc1ccc(NC(=O)C2c3ccccc3C(=O)N(CC(C)C)C2c2cccs2)cc1Cl", "note": "(stereo not given)", "viability index": 0.104},
      {"smiles": "CC(C=NNC(N)=S)=NNC(N)=S", "viability index": 0.131},
      {"smiles": "CC1CCN(c2nncc3ccccc23)CC1", "viability index": 0.777},
      {"smiles": "COc1ccccc1NC1=CC(=NS(=O)(=O)c2ccccc2)c2ccccc2C1=O", "viability index": 0.247},
      {"smiles": "S=C(NN=Cc1ccccn1)NC1CC2C=CC1C2", "note": "(stereo not given)", "viability index": 0.0456},
      {"smiles": "CC(=O)N(C1=C(N(C)C)C(=O)c2ccccc2C1=O)c1ccc(Cl)c(Cl)c1", "viability index": 0.257},
      {"smiles": "CCCOC(=O)C1=C(C)NC2=C(C(=O)CC(c3ccc(OC)c(OC)c3)C2)C1c1cccc(Br)c1", "note": "(stereo not given)", "viability index": 0.83},
      {"smiles": "Cc1ccc(OCCCCN2CCOCC2)c([N+](=O)[O-])c1", "viability index": 0.798},
      {"smiles": "S=P(OCC1C(COP(=S)(c2ccccc2)c2ccccc2)C1(Cl)Cl)(c1ccccc1)c1ccccc1", "note": "(stereo not given)", "viability index": 0.562},
      {"smiles": "CC(=O)N(C1=C(N(C)C)C(=O)c2ccccc2C1=O)c1cccc(Cl)c1", "viability index": 0},
      {"smiles": "COc1ccccc1NC(=O)C(=O)NCCc1ccc(OC)c(OC)c1", "viability index": 0.413},
      {"smiles": "Cc1ccnc(Nc2nc(-c3c(C)nc4sccn34)cs2)c1", "viability index": 0.822},
      {"smiles": "CC1=C(C(=O)OC2CCCCC2)C(c2ccc(F)c(F)c2)C2=C(CCCC2=O)N1", "note": "(stereo not given)", "viability index": 0.855},
      {"smiles": "COC1=C(Nc2cccc(C(F)(F)F)c2)C(=O)c2ccccc2C1=O", "viability index": 0.606},
      {"smiles": "CC(NCCCN(C)C)c1cc(C(C)(C)C)cc2c1CCC2(C)C", "note": "(stereo not given)", "viability index": 0.283},
      {"smiles": "CCCn1c(=N)c(C(=O)NC2CCCCC2)cc2c(=O)n3cccc(C)c3nc21", "viability index": 1.15},
      {"smiles": "CSc1ccc(C=CC(=O)NC(=O)c2ccccc2O)cc1", "viability index": 0.661},
      {"smiles": "Cc1ccc(N2C(N)=NC(N)=NC2(C)C)cc1", "viability index": 0.985},
      {"smiles": "Fc1ccc(CSc2nc3cccnc3[nH]2)cc1", "viability index": 1.24},
      {"smiles": "COc1cccc(C(=O)NC(c2ccc(Cl)cc2)c2cc(Cl)c3cccnc3c2O)c1", "note": "(stereo not given)", "viability index": 0.523}
    ]}
  ]
}
